D1 agonist: agonists of human D1 dopamine receptor; HEK293 T-REx D1 cells, calcium flux, agonist mode; hit rate 1% among 360,000; activation, % at 2 µM; P21728
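Inducible HEK293 T-REx D1 cells, force-coupled to calcium signalling, were plated at 4000 cells/well with tetracycline and held overnight at 30 C. After no-wash calcium dye loading, compound-evoked calcium rise over 180 s flagged agonists.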
TRHR PAM: allosteric enhancers of human TRH receptor. hit rate 0.66% among 360,000. AID 493056. TRHR cells, fluo-8 calcium fluorescence, EC20 TRH enhancement. enhancement, % at 2 µM; in the data active means enhancement above about 30%
Target sequence (P34981 whole entry, looked up): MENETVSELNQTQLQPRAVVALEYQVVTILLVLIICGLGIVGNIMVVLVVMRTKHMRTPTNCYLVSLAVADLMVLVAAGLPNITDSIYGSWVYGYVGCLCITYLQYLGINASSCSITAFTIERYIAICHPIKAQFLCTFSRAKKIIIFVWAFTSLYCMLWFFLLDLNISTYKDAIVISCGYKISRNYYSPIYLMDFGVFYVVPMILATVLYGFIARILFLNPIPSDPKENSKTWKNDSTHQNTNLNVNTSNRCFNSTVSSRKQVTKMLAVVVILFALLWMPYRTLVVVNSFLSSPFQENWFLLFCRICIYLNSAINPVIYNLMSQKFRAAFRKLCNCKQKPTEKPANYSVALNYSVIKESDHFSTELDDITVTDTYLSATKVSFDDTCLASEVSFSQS
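Enhancer read-out: after compound pinning and an initial kinetic agonist-mode read, an EC20 of TRH (10 nM final) was injected and fluo-8 calcium signal (Ex 480/Em 530) followed at 1 s/cycle for 100 cycles in TRHR-expressing cells.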
D1 antagonist: blocks dopamine activation of the human D1 receptor. P21728. HEK293 TREx D1 cells, calcium flux, dopamine EC80; stronger effect = lower value. activity change, negative = inhibition, % at 10 µM. hit rate 3.2% among 360,000. AID 504652; in the data active means activity change below about -30%
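Allosteric or orthosteric antagonism assessed as attenuation of the calcium response to EC80 dopamine, added 180 s after compound, in induced HEK293 Trex D1 cells loaded with no-wash calcium dye.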
D1 potentiator: enhances dopamine response at the human D1 receptor; HEK293 TREx D1 cells, calcium flux, dopamine EC20 potentiation; AID 504651; hit rate 0.036% among 360,000; potentiation, % at 10 µM; in the data active means potentiation above about 30%
TRHR ag: TRH receptor (human) agonism. P34981. TRHR cells, calcium flux fluo-8, FDSS agonist mode. activation, % at 2 µM. hit rate 0.18% among 360,000. AID 493084
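In this calcium-flux screen, cells bearing human TRHR are dye-loaded with fluo-8, baselined for 10 cycles, then exposed to library compounds; positive kinetic calcium responses during the agonist phase mark hits, with TRH as control.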
Hits are given with their value; i = inactive; nt = not tested or not shown; ! = not confirmed by another sample. In the library only some 4.7% were active in any assay of this set; here they are far more common. Unless noted, no stated cut-off is given here; in the data, active means activation above about 30%; inactive means the rest.

SMILES	D1 agonist	TRHR PAM	D1 antagonist	D1 potentiator	TRHR ag
O=C(CN1CCN(CCOCCO)CC1)N1c2ccccc2Sc2ccc(Cl)cc21	i	i	i	i	i
COc1ccc(OCCOc2ccc(S(=O)(=O)N3CCCC3)cc2[N+](=O)[O-])cc1	i	i	i	i	i
CCOC(=O)c1c(C)oc2nc(C)nc(NCCc3ccc(OCC)c(OCC)c3)c12	i	i	i	i	i
CCCCCc1cc(O)c2c(C)cc(=O)oc2c1	108	i	i	i	i
CN1CCN(c2ccc(Cl)cc2NC(=O)c2ccc([N+](=O)[O-])cc2)CC1	i	i	-85.0	i	i
Cc1ccc(NC2=C(Cl)C(=O)c3ccccc3C2=O)cc1	i	i	-58	i	i
COc1cc(/C(C)=N/Nc2ccc(C(=O)O)cc2)cc(OC)c1OC	i	i	i	i	i
COc1cc(OC)cc(-n2c(=O)[nH]c3cc(C(=O)NCCc4ccc(C)cc4)ccc3c2=O)c1	i	i	i	i	i
COc1ccc(-c2nn(-c3ccccc3)cc2C(=O)NC(=S)N2CCOCC2)cc1OC	i	i	-39	i	i
S=C(NCc1ccco1)N1CCN(c2ccc(Cl)cc2)CC1	i	40.0	i	i	i
CC1=C(C(=O)OCc2ccccc2)C(c2cccc(Cl)c2Cl)NC(=O)N1CCCCCC(=O)O (stereo not drawn)	i	i	-33	i	i
CCCN(CCC)C(=O)Cn1c(=O)n(CCCCC(=O)NC2CCCC2)c(=O)c2ccccc21	i	i	i	i	i
CC(=O)N1CCOc2cc(S(=O)(=O)NCc3ccc(C)cc3)c(C)cc21	i	i	i	i	i
S=C(NC1CCCCC1)N1CCN(C2CCCCC2)CC1	i	i	i	i	i
FC(F)(F)c1cnc(NNC(=S)Nc2ccccc2Cl)c(Cl)c1	i	i	-33	i	i
O=C(N/N=C/c1cc([N+](=O)[O-])cc(Br)c1O)C12CC3CCC(CC(C3)C1)C2	122	i	-32	i	i
O=C(Nc1ccc(Br)cc1F)c1ncoc1-c1ccco1	i	i	i	i	i
N=C(N=C(N)N)N1CCc2ccccc21	i	i	-37	i	i
CCn1c(=N)n(CC(O)COc2cccc(C)c2)c2ccccc21 (stereo not drawn)	79	i	i	i	i
COc1ccc(C(=O)N2CCN(CCc3ccccn3)CC2)cc1	50!	i	-46!	i	i
CCC(=O)c1ccc(OCC(O)CNC(C)c2ccccc2)cc1 (stereo not drawn)	i	i	i	i	i
Cn1nc(C(=O)Nc2ccc(F)c(Cl)c2)c2c1-c1ccccc1S(=O)(=O)C2	i	i	i	i	i
Cn1c(=O)c2c(nc(SCC(=O)NCc3ccc4c(c3)OCO4)n2Cc2ccccc2)n(C)c1=O	i	i	i	i	i
Cc1cc(C(C)(C)C)ccc1OCCCCN1CCCC1	i	i	i	i	i
COc1cc2nc(NCCc3ccc(Cl)cc3)n3nc(-c4ccccc4)nc3c2cc1OC	i	i	i	i	i
SMILES	D1 agonist	TRHR PAM	D1 antagonist	D1 potentiator	TRHR ag
COc1ccc(-n2c(/C=C/c3c(C)[nH]c4ccccc34)nc3ccccc3c2=O)cc1	i	i	-57	i	i
COc1ccc(NC(=O)NC2CCCc3ccccc32)cc1OC (stereo not drawn)	i	i	i	i	i
COc1cccc(/C=N\NC(=O)c2cc(OCC(F)(F)F)ccc2OCC(F)(F)F)c1	33	i	i	i	i
CCOc1ccccc1NC(=S)NC(=O)C1CCCCC1	i	i	i	i	i
CCOc1ccc(S(=O)(=O)Nc2cccc(N(C)S(C)(=O)=O)c2)cc1	i	i	-39	i	i
O=C(NCCCl)c1ccc(OCc2ccccc2)cc1Cl	57	i	i	i	i
Cc1ccc(NC(=O)Cn2cc([N+](=O)[O-])nc2C)cc1C	i	i	i	i	i
CNS(=O)(=O)c1cnccc1N1CCN(c2cccc(Cl)c2)CC1	i	i	-31	i	i
CCOc1ccc(CN2C(=O)c3ccccc3Sc3ccc(C(=O)NCc4ccc5c(c4)OCO5)cc32)cc1	i	i	i	i	i
COc1ccc(OCCNc2cc(N3CCCCC3)ccc2[N+](=O)[O-])cc1	i	i	i	i	i
CCC1=NN(C(=O)Cc2ccccc2)C(O)(c2ccncc2)C1 (stereo not drawn)	i	i	-41	i	i
Cc1cccc(N2CCN(S(=O)(=O)c3ccc4c(c3)CCN4C(=O)CCC(=O)O)CC2)c1C	i	i	i	i	i
COc1ccc(COC(=O)c2c(C)nn(-c3ccccc3)c2Cl)cc1	i	i	-37.3	i	i
CCN1CCN(CCCNC(=O)c2ccc(/C=C3/Oc4ccccc4N(Cc4cccc(C)c4)C3=O)cc2)CC1	39.4	i	-37.5	i	i
CCN1CCN(C(=O)c2cc3cc([N+](=O)[O-])ccc3oc2=O)CC1	i	i	-36	i	i
CC(C)[C@H](NC(=O)C1CCN(S(=O)(=O)c2ccccc2)CC1)C(=O)NCc1ccccc1	i	i	-45	i	i
CCCNC(=O)c1nnsc1S(=O)c1ccc(Cl)cc1 (stereo not drawn)	i	i	i	i	i
Cc1cccc(NC(=O)COC(=O)Cc2c[nH]c3ccccc23)c1C	i	i	-32.0	i	i
Cc1ccc(CNC(=O)c2ccc(N3CCC4(CC3)CC(c3ccccc3)=NO4)c(NC(=O)c3ccc(Br)cc3)c2)cc1	i	i	i	i	i
COc1cc(Cl)cc2c1Sc1ccccc1/C2=C/CCN(C)C	i	i	-62	i	i
O=[N+]([O-])c1ccc(P(=O)(Cc2ccccc2)c2ccccc2O)cc1 (stereo not drawn)	i	i	-34	i	i
C#CCSc1ncc(-c2ccccc2)cn1	i	i	i	i	i
COc1ccc(C2/C=C\CN(C(=O)C3CCCC3)CC(=O)N2Cc2ccc(F)cc2)cc1 (stereo not drawn)	i	i	-34.3	i	i
CCn1nc(C)cc1C(=O)NC1CC(C)(C)Cc2c1cnn2-c1cccc(F)c1 (stereo not drawn)	i	i	-64.2	i	i
CC(=O)Oc1ccc2c(c1)Oc1cc(OC(C)=O)ccc1C21OC(=O)c2ccccc21	833.5	i	i	i	105.6
SMILES	D1 agonist	TRHR PAM	D1 antagonist	D1 potentiator	TRHR ag
COc1ccc(S(=O)(=O)N(C)CC(=O)NCCC2=CCCCC2)cc1OC	i	i	i	i	i
CCN(CC)S(=O)(=O)c1ccc(C(=O)/C=C/c2ccc(-c3ccc([N+](=O)[O-])cc3)o2)cc1	i	i	-54.1	i	i
c1ccc(Nc2nc3ccccc3o2)cc1	i	i	i	i	i
Cc1ccc(-n2nnnc2SCC(=O)Nc2sccc2C#N)cc1	i	i	-65.7	i	i
CCOc1ccc(C(c2c(O)cc(C)n(CCOC)c2=O)N2CCC(C)CC2)cc1 (stereo not drawn)	i	i	i	i	i
N#CCc1c(C#N)c(N)nc(N2CCN(C=O)CC2)c1C#N	i	i	i	i	i
COc1cc(Cl)c(NC(=O)c2cc(S(=O)(=O)N3CCCCC3)c[nH]2)c(OC)c1	i	i	i	i	i
COC(=O)c1sccc1S(=O)(=O)N1CCN(c2ccc(C(C)=O)cc2)CC1	i	i	i	i	i
COC(=O)c1ccccc1NC(=O)c1cn2c3c(ccc(Cl)c3c1=O)OC(C)C2 (stereo not drawn)	i	i	i	i	i
